PubChem BioAssay (EPA / NIEHS)
“And” between values parts separate entries of the source, which are not always exact repeats. Equal values may be shown once. Inconclusive results are not listed. Some structures have more than one record in an assay (separate samples or runs), and their calls can disagree. The source made the active and inactive calls. The calls were made as follows, unless noted: active = hit-call score of the fitted dose curve at least 0.9, where 1 is the maximum; inactive = score below 0.9.

Experiments:
[1] = molecular target: human RAR-related Orphan Receptor gamma (RORg), RORC (gene 6097) (UniProt P51449); test: ATG_RORg_TRANS: Attagene TRANS-FACTORIAL HepG2 Assay for human RAR-related Orphan Receptor gamma (RORg) (AID 2283011; active = hit-call score of the fitted dose curve at least 0.9, where 1 is the maximum)
In short: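 HepG2 cells transiently transfected with GAL4-UAS reporter units and chimeric RORg-Gal4 construct; after 24 h chemical exposure, reporter mRNA measured by RT-PCR with fluorescent capillary electrophoresis, gain of signal fitted against DMSO.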

[2] = molecular target: Retinoic acid receptor RXR-alpha (Homo sapiens) (UniProt P19793); test: ATG_RXRa_TRANS: Attagene TRANS-FACTORIAL HepG2 Assay for human Retinoid X Receptor alpha (RXRa) (AID 2283012; active = hit-call score of the fitted dose curve at least 0.9, where 1 is the maximum)
In short: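 HepG2 cells transiently transfected with multiplexed GAL4-UAS reporter units and chimeric NR-GAL4 fusions, dosed 24 h. Reporter mRNA measured by RT-PCR, FAM labelling, HpaI digestion and capillary electrophoresis; gain-of-signal fitted relative to DMSO baseline.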

[3] = molecular target: human Retinoid X Receptor beta (RXRb), RXRB (gene 6257) (UniProt P28702); test: ATG_RXRb_TRANS: Attagene TRANS-FACTORIAL HepG2 Assay for human Retinoid X Receptor beta (RXRb) (AID 2283013; active = hit-call score of the fitted dose curve at least 0.9, where 1 is the maximum)
In short: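 HepG2 cells transiently transfected with multiplexed reporter units driven by GAL4-UAS and exogenous chimeric NR-Gal4 proteins; treated 24 h. Reporter mRNA measured by RT-PCR, 6-FAM labelling and capillary electrophoresis; gain-of-signal fitted versus DMSO baseline.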

[4] = molecular target: human Thyroid Receptor alpha (THRa1), THRA (gene 7067) (UniProt P10827); test: ATG_THRa1_TRANS: Attagene TRANS-FACTORIAL HepG2 Assay for human Thyroid Receptor alpha (THRa1) (AID 2283014; active = hit-call score of the fitted dose curve at least 0.9, where 1 is the maximum)
In short: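 HepG2 cells transiently transfected with chimeric NR-Gal4 and GAL4-UAS reporter units, dosed 24 h. Reporter mRNA quantified by RT-PCR, fluorescent labeling, HpaI digestion and capillary electrophoresis; gain-of-signal fit versus DMSO.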

[5] = read-out: E-selectin (Homo sapiens) (UniProt P16581); test: BSK_3C_Eselectin: BioMAP Diversity Plus: 3C Assay for Eselectin Biomarker Activity (AID 2283015); conditions: primary human endothelial cells (HUVEC); actives raise or lower the signal
In short: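 Primary human umbilical vein endothelial cells (3C system), read 24 h after compound addition; E-selectin measured by ELISA. Bidirectional curve fitting against DMSO baseline; cytotoxicity by parallel SRB total-protein staining.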

[6] = read-out: Interleukin-1 alpha (IL1a), IL1A (gene 3552); test: BSK_BE3C_IL1a: BioMAP Diversity Plus: BE3C Assay for Interleukin-1 alpha (IL1a) Biomarker Activity (AID 2283016); conditions: primary human bronchial epithelial cells; actives raise or lower the signal
In short: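 Human primary bronchial epithelial cells (BE3C system) were dosed with compound and IL-1a measured by ELISA 24 h later. Activity was fitted bidirectionally against DMSO baseline; cytotoxicity was tracked in parallel cultures by SRB total-protein staining.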

[7] = read-out: Monocyte Chemoattractant Protein-1 (MCP1), CCL2 (gene 6347); test: BSK_3C_MCP1: BioMAP Diversity Plus: 3C Assay for Monocyte Chemoattractant Protein-1 (MCP1) Biomarker Activity (AID 2283017); conditions: primary human endothelial cells (HUVEC); actives raise or lower the signal
In short: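 Human umbilical vein endothelial cells (3C system) exposed to chemicals for 24 h; MCP-1 quantified by ELISA against the DMSO baseline with bidirectional fitting, and parallel SRB staining used to assess cytotoxicity.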

[8] = read-out: Monocyte Chemoattractant Protein-1 (MCP1), CCL2 (gene 6347); test: BSK_4H_MCP1: BioMAP Diversity Plus: 4H Assay for Monocyte Chemoattractant Protein-1 (MCP1) Biomarker Activity (AID 2283018); conditions: primary human endothelial cells (HUVEC); actives raise or lower the signal
In short: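 Human umbilical vein endothelial cells (4H system) dosed with chemical; MCP-1 measured by ELISA 24 h after dosing. Bidirectional curve fitting against DMSO negative control as baseline; parallel SRB total-protein staining tracks overt cytotoxicity.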

[9] = read-out: Interleukin-8 (IL8), CXCL8 (gene 3576); test: BSK_3C_IL8: BioMAP Diversity Plus: 3C Assay for Interleukin-8 (IL8) Biomarker Activity (AID 2283020); conditions: primary human endothelial cells (HUVEC); actives raise or lower the signal
In short: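 Primary human umbilical vein endothelial cells (3C system) were exposed to test chemical for 24 h, then IL-8 was quantified by ELISA. Responses were fitted bidirectionally against DMSO vehicle as baseline.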

[10] = read-out: Monokine induced gamma interferon (MIG), CXCL9 (gene 4283); test: BSK_3C_MIG: BioMAP Diversity Plus: 3C Assay for Monokine induced gamma interferon (MIG) Biomarker Activity (AID 2283021); conditions: primary human endothelial cells (HUVEC); actives raise or lower the signal;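 as to AC50: MIG protein level measured by immunoassay in the treated endothelial cultures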
In short: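 Primary human umbilical vein endothelial cells in the 3C system were exposed to chemical for 24 h, after which MIG was quantified by ELISA. Activity was fitted bidirectionally against DMSO as negative control and baseline.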

[11] = BSK_3C_SRB: Viability Assessment in the BioMAP Diversity Plus: 3C Assay (AID 2283023); conditions: primary human endothelial cells (HUVEC);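 also: fitted both ways against DMSO so a hit may be signal rise or drop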
In short: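 Human umbilical vein endothelial cells in the 3C system, treated 24 h. Total protein measured by 0.1% sulforhodamine B staining after 10% TCA fixation, read at 560 nm; bidirectional fit versus DMSO.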

[12] = read-out: Matrix Metallopeptidase 1 (MMP1), MMP1 (gene 4312); test: BSK_BE3C_MMP1: BioMAP Diversity Plus: BE3C Assay for Matrix Metallopeptidase 1 (MMP1) Biomarker Activity (AID 2283024); conditions: primary human bronchial epithelial cells; actives raise or lower the signal
In short: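 Primary human bronchial epithelial cells were dosed with test chemicals, and MMP1 levels were measured by ELISA 24 h later. Data were fitted bidirectionally against DMSO as the negative control and activity baseline.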

[13] = BSK_3C_Vis: BioMAP Diversity Plus: 3C Assay for Morphology Visualization (AID 2283025); conditions: primary human endothelial cells (HUVEC);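 also: fitted both ways so gain or loss versus DMSO counts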
In short: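 Human umbilical vein endothelial cells in the 3C system were imaged by light microscopy 24 h after chemical dosing to record cell morphology. Activity was fitted bidirectionally against DMSO as negative control and baseline; the endpoint serves as a background control.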

[14] = read-out: Pselectin, SELP (gene 6403); test: BSK_4H_Pselectin: BioMAP Diversity Plus: 4H Assay for Pselectin Biomarker Activity (AID 2283026); conditions: primary human endothelial cells (HUVEC); actives raise or lower the signal
In short: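 Primary human umbilical vein endothelial cells were exposed to test chemical for 24 h, then cell-surface P-selectin was quantified by ELISA. Activity was fitted bidirectionally against DMSO as negative control and baseline.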

[15] = BSK_4H_SRB: Viability Assessment in the BioMAP Diversity Plus: 4H Assay (AID 2283027); conditions: primary human endothelial cells (HUVEC);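 also: cells exposed to compound for 24 h before staining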;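 as to AC50: curves fitted both ways versus DMSO so AC50 may be loss or gain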
In short: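 Absorbance at 560 nm of SRB-stained total protein served as the viability read-out in confluent primary human umbilical vein endothelium 24 h after chemical treatment. Curves were fitted bidirectionally against DMSO as negative control.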

[16] = BSK_BE3C_SRB: Viability Assessment in the BioMAP Diversity Plus: BE3C Assay (AID 2283028); conditions: primary human bronchial epithelial cells
In short: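 Human bronchial epithelial primary cells in confluent culture, 24 h after chemical dosing; total protein by 0.1% SRB staining after 10% TCA fixation, read at 560 nm. Bidirectional fitting versus DMSO baseline.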

[17] = read-out: Thrombomodulin, THBD (gene 7056); test: BSK_3C_Thrombomodulin: BioMAP Diversity Plus: 3C Assay for Thrombomodulin Biomarker Activity (AID 2283029); conditions: primary human endothelial cells (HUVEC); actives raise or lower the signal
In short: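 Primary human umbilical vein endothelial cells (3C system) were exposed to chemical for 24 h, then thrombomodulin levels were measured by ELISA. Activity was fitted bidirectionally against the DMSO negative control as baseline.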

[18] = read-out: Human Leukocyte Antigen - DR isotype (HLADR), HLA-DRA (gene 3122); test: BSK_3C_HLADR: BioMAP Diversity Plus: 3C Assay for Human Leukocyte Antigen - DR isotype (HLADR) Biomarker Activity (AID 2283019); conditions: primary human endothelial cells (HUVEC); actives raise or lower the signal
In short: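 HUVEC monoculture, HLA-DR measured by ELISA 24 h after chemical dosing. Fitted bidirectionally against DMSO baseline; parallel SRB staining assessed cytotoxicity, with 3C proliferation read by SRB at 48 h.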

[19] = molecular target: human Vitamin D Receptor (VDR), VDR (gene 7421) (UniProt P11473); test: ATG_VDR_TRANS: Attagene TRANS-FACTORIAL HepG2 Assay for human Vitamin D Receptor (VDR) (AID 2283022; active = hit-call score of the fitted dose curve at least 0.9, where 1 is the maximum)
In short: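 HepG2 cells were transiently transfected with GAL4-UAS reporter units and a chimeric VDR-Gal4 construct, then dosed for 24 hours. Reporter mRNA was quantified by RT-PCR, fluorescent labeling, HpaI digestion and capillary electrophoresis; gain of signal analysed vs DMSO.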

[20] = molecular target: human RAR-related Orphan Receptor beta (RORb), RORB (gene 6096) (UniProt Q92753); test: ATG_RORb_TRANS: Attagene TRANS-FACTORIAL HepG2 Assay for human RAR-related Orphan Receptor beta (RORb) (AID 2283010; active = hit-call score of the fitted dose curve at least 0.9, where 1 is the maximum)
In short: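 HepG2 cells were transiently transfected with multiplexed GAL4-UAS reporter units expressing chimeric nuclear receptor–GAL4 proteins, then dosed for 24 h. Reporter mRNA was quantified by RT-PCR with fluorescent labelling and capillary electrophoresis; gain of signal was fitted relative to DMSO.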

Measured: AC50

Sequence of human RAR-related Orphan Receptor beta (RORb), RORB (gene 6096) (Q92753 whole entry, looked up, the tested form may be a part): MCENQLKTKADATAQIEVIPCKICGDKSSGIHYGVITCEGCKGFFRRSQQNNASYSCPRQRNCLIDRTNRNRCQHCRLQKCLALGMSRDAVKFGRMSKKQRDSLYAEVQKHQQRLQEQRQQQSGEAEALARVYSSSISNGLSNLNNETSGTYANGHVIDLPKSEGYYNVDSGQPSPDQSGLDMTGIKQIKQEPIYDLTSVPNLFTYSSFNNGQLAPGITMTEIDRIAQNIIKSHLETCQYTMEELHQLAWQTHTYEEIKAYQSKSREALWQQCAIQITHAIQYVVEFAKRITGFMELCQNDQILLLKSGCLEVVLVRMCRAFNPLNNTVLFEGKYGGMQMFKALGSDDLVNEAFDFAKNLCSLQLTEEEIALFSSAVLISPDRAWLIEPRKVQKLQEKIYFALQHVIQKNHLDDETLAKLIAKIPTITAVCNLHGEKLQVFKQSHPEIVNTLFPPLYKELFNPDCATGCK
Sequence of human Retinoid X Receptor beta (RXRb), RXRB (gene 6257) (P28702 whole entry, looked up, the tested form may be a part): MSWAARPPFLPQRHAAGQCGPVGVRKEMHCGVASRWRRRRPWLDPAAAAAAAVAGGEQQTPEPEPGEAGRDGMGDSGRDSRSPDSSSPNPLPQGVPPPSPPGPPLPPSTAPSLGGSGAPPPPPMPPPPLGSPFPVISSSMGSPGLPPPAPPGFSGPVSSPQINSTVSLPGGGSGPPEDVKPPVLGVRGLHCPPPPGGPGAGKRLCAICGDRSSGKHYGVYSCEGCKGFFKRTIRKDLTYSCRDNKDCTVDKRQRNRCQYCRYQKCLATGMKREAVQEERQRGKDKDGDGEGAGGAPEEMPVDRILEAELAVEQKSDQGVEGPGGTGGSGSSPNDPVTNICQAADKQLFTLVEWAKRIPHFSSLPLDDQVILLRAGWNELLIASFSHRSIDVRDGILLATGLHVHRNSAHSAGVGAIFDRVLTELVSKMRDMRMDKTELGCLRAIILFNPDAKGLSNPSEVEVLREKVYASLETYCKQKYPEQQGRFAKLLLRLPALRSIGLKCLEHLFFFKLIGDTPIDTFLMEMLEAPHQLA
Sequence of Retinoic acid receptor RXR-alpha (Homo sapiens) (P19793 whole entry, looked up, the tested form may be a part): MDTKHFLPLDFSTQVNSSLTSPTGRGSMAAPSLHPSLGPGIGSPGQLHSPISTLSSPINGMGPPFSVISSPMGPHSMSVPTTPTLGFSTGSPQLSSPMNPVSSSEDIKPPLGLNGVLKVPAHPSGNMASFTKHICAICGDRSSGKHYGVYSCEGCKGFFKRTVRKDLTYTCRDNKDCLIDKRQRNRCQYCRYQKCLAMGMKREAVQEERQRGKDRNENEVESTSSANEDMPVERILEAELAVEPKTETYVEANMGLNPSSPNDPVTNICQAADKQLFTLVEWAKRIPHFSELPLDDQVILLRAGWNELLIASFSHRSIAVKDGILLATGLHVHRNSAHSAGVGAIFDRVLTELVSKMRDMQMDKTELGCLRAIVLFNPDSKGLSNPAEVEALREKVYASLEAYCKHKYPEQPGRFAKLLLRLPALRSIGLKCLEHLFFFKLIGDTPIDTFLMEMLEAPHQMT
Sequence of human Thyroid Receptor alpha (THRa1), THRA (gene 7067) (P10827 whole entry, looked up, the tested form may be a part): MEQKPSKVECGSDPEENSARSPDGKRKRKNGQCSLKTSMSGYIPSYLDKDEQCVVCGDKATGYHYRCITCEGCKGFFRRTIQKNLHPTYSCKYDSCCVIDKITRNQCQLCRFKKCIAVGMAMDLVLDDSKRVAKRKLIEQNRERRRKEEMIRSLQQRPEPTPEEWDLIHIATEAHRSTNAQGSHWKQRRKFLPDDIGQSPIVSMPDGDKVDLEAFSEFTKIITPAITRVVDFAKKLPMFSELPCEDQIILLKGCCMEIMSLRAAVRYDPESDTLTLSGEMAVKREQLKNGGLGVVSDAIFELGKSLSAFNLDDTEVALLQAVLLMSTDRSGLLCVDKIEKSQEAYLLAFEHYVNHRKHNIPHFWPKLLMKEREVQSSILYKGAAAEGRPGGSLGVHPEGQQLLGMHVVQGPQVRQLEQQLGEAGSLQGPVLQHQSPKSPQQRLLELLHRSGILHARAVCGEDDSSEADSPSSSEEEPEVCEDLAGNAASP
Sequence of E-selectin (Homo sapiens) (P16581 whole entry, looked up): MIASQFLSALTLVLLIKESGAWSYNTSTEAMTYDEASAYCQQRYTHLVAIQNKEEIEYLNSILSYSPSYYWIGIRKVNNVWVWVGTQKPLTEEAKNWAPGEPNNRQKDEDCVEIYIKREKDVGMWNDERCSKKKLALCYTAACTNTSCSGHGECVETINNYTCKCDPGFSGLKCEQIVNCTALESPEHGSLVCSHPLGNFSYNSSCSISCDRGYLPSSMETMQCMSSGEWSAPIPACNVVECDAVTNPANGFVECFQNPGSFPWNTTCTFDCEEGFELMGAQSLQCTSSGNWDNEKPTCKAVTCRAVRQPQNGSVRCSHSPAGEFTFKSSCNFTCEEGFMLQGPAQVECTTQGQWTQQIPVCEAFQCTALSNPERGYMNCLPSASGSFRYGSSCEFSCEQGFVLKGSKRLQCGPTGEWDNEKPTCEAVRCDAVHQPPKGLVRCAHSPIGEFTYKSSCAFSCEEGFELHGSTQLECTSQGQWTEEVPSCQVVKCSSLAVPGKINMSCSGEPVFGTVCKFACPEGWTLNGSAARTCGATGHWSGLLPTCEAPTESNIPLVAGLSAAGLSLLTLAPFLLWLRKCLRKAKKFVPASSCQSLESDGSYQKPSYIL
Sequence of human Vitamin D Receptor (VDR), VDR (gene 7421) (P11473 whole entry, looked up, the tested form may be a part): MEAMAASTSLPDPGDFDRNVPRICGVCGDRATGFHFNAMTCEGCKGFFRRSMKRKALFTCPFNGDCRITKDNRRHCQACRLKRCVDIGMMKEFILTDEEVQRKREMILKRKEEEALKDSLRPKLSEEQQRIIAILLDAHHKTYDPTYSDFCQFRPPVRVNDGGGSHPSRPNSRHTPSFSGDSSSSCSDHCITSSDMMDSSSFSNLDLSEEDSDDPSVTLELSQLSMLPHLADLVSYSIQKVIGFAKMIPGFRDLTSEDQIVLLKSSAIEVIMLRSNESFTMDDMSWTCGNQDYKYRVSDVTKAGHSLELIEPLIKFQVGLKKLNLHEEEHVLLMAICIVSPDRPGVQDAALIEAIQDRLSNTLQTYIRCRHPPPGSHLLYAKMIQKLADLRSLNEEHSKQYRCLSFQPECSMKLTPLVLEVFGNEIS
Sequence of human RAR-related Orphan Receptor gamma (RORg), RORC (gene 6097) (P51449 whole entry, looked up, the tested form may be a part): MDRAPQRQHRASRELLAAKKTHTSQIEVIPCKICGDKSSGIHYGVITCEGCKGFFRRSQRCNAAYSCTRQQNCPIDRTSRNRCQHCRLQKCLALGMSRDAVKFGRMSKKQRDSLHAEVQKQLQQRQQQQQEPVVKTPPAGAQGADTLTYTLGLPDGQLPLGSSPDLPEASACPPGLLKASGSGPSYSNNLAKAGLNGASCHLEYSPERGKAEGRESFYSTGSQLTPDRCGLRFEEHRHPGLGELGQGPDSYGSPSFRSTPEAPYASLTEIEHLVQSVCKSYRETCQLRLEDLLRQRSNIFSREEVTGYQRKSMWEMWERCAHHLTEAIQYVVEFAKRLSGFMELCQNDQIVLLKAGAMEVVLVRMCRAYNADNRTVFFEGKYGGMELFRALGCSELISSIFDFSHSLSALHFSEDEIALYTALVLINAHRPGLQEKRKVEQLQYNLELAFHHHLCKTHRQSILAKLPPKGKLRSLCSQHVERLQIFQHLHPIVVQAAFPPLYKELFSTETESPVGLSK

CCN(CC)c1ccc2c(C)cc(=O)oc2c1
active: [3] 26.5 µM | [13] 37.5 µM
not listed: [18] | [19] | [20]
inactive: all other assays above

O[Si](c1ccccc1)(c1ccccc1)c1ccccc1
active: [5] 6.83 µM | [7] 37.6 µM | [8] 11.9 µM | [18] 30.6 µM | [11] 28.9 µM | [13] 37.4 µM | [14] 26.8 µM | [15] 13.8 µM
not listed: [1] | [9] | [20]
inactive: all other assays above

CC(C)c1ccccc1N
inactive: [20] | [3]

C=CC(=O)OCC(F)(F)C(F)(F)C(F)(F)C(F)(F)COC(=O)C=C
inactive: [2] | [4] | [19] | [16] | [17]
active: [3] 1.1 µM | [5] 35.8 µM and 38.1 µM | [6] 20.2 µM and 25.4 µM | [7] 33.8 µM and 22.1 µM | [8] 49.4 µM and 49 µM | [18] 17.2 µM and 18.1 µM | [10] 23.5 µM and 26.4 µM | [11] 34.8 µM and 24.8 µM | [12] 20.4 µM and 20.5 µM | [14] 20.6 µM and 28.9 µM | [15] 47.1 µM and 44.8 µM

FC(F)(F)C(F)(F)C(F)(F)C(F)(F)C(F)(F)C(F)(F)CCS
not listed: [3] | [9] | [13] | [20]
inactive: all other assays above

O=P(O)(O)OCCC(F)(F)C(F)(F)C(F)(F)C(F)(F)C(F)(F)C(F)(F)F
not listed: [1] | [3] | [9] | [13] | [19]
inactive: all other assays above

Nc1ccc(S(=O)(=O)Nc2nccs2)cc1
inactive: [20] | [3]

CC(C)(C)C(=O)CC(=O)C(F)(F)C(F)(F)C(F)(F)F
inactive: [20] | [3] | [5] | [6] | [7] | [8] | [9] | [10] | [19] | [11] | [12] | [14] | [15] | [16]
active: [11] 48.3 µM | [14] 5.95 µM | [17] 41.2 µM and 47.3 µM
